The results in this text go back to PubChem BioAssay (NCATS).

Results filed as inconclusive are left out. Unmarked numbers belong to inactive results. Active and inactive are the calls of the source. Calls follow the shape of the dose curve; as a rule, active = well fitted inhibition curve with a large enough effect; inconclusive = small, poorly fitted or top-dose-only effect; inactive = flat fitted curve, though single readings scatter.

Experiment [1] concerns CRL-7250. The experiment is described as follows: Cytotoxic Profiling of Annotated Libraries Using Quantitative High-Throughput Screening (AID 1296008). Also: nearly all actives have a fitted effect of over 60% in size. To be noted: Five cell lines viability, CellTiter-Glo ATP luminescence, 48-72 h; max response: stronger effect = lower value. The essentials: (§1)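 Cytotoxicity was measured as CellTiter-Glo ATP luminescence, read after 10 min at room temperature. Compound treatment of the cells lasted 48 or 72 hr at 37 degrees Celsius in a qHTS format.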
In general terms: ATP-based viability assays read luminescence as a measure of living cells.

Experiment [2] relates to HEK293. The experiment is described as above. To be noted: Five cell lines viability, CellTiter-Glo ATP luminescence, 48-72 h; max response: stronger effect = lower value. The essentials: as §1
% is scaled to controls: 0 for no effect and ±100 for the full control effect; potency is read from the fitted curve at half-maximal effect.

As to `COc1ccc(CC2NCCc3c2[nH]c2ccc(C)cc32)cc1OC` (stereo not drawn), the max response in experiment [1] is -17.7%. Besides, the Potency in experiment [2] was 10.3 µM (active).

`CC1(C)CC[C@]2(C(=O)O[C@@H]3O[C@H](CO)[C@@H](O)[C@H](O)[C@H]3O)CC[C@]3(C)C(=CCC4[C@@]5(C)CC[C@H](O[C@@H]6O[C@H](C(=O)O)[C@@H](O)[C@H](O)[C@H]6O)C(C)(C)C5CC[C@]43C)C2C1` (stereo partly drawn): the max response is 0.241% in experiment [1] and -5.49% in experiment [2].

Turning to `C[C@@H]1CCC/C=C/[C@H]2CC(=O)C[C@@H]2[C@@H](O)/C=C/C(=O)O1`, the max response in experiment [1] is -3.74%; in experiment [2] it was -12%.

For `Nc1nc(-n2cc(C(=O)O)c(=O)c3cc(F)c(N4CC(O)C4)c(Cl)c32)c(F)cc1F`, in experiment [1], the max response was -9.26%. Moreover, in experiment [2], the compound was classed as inactive.

Turning to `COc1cc2ncnc(N3CCC(Oc4cnc5ccccc5n4)C3)c2cc1OC` (stereo not drawn), the Potency was 6.51 µM (active) in experiment [1] and 0.366 µM (active) in experiment [2].

For `CC(C)C[C@H](CC(=O)NO)C(=O)N[C@@H](Cc1ccc2ccccc2c1)C(=O)N[C@@H](C)C(=O)NCCN`, the max response in experiment [1] is -4.14%; in experiment [2], 0.393%.

For `CC(C)(C)Nc1nc2cc(Cl)c(Cl)cc2nc1S(C)(=O)=O`, the figures for the Potency in experiment [1] and in experiment [2] were 16.4 µM (active) and 4.11 µM (active), respectively.

As for `CC(C)=CCC/C(C)=C/CCC1(C)Oc2c(c(O)cc3c2CN(C(CCC(=O)O)C(=O)O)C3=O)CC1O` (stereo not drawn), the max response in experiment [1] is -8.75%; in experiment [2], -4.48%.

Regarding `C[C@H](C/C=C/C(C)(C)O)[C@H]1CC[C@@]2(C)[C@@H]3[C@@H](O[C@@H]4O[C@H](CO)[C@@H](O)[C@H](O)[C@H]4O)C=C4C(CC[C@H](O)C4(C)C)[C@]3(C=O)CC[C@]12C` (stereo partly drawn), the figures for the max response in experiment [1] and in experiment [2] were -2.26% and -5.89%, respectively.

Turning to `O=C(O[C@H]1[C@@H]2C=CO[C@@H](O[C@@H]3O[C@H](CO)[C@@H](O)[C@H](O)[C@H]3O)[C@@H]2[C@@]2(CO)O[C@@H]12)c1ccccc1`, the max response was -3.06% in experiment [1] and -2.12% in experiment [2].

On to `CC(=O)O[C@H]1[C@H](O[C@H]2[C@@H]3C=CO[C@@H](O[C@@H]4O[C@H](CO)[C@@H](O)[C@H](O)[C@H]4O)[C@@H]3[C@@]3(CO)O[C@@H]23)O[C@@H](C)[C@H](OC(=O)/C=C/c2ccccc2)[C@H]1OC(=O)/C=C/c1ccccc1`, for which the max response was -1.73% in experiment [1] and -0.402% in experiment [2].

As for `C=C1C[C@]23C[C@H]1CC[C@H]2[C@]1(C)CCC[C@@](C)(C(=O)O)[C@H]1[C@@H]3C(=O)O`, the outcome in experiment [1] was inactive. In experiment [2], the max response is -6%.

As to `C[C@@H]1C(=O)O[C@H]2C[C@]34[C@H]5C[C@@H](C(C)(C)C)[C@]36[C@@H](OC(=O)[C@H]6O)O[C@]4(C(=O)O5)[C@]21O`, the figures for the max response in experiment [1] and in experiment [2] were -0.0261% and -44.8%, respectively.

As for `O=C1CC2(CCCC2)[C@H](O)C(=O)N1CCCCN1CCN(c2ncccn2)CC1`, the max response in experiment [1] was 2.44%; in experiment [2], -2.49%.

As for `C=CC[C@]12C[C@@H](OC)C(=O)C(OC)=C1O[C@@H](c1cc(OC)c3c(c1)OCO3)[C@@H]2C`, the max response in experiment [1] is 4.3%; in experiment [2], -8.3%.

Regarding `COC1CC(O[C@H]2CC[C@@]3(C)C(=CC[C@]4(O)C3[C@H](OC(C)=O)[C@@H](OC(=O)c3ccccc3)[C@]3(C)[C@@H](C(C)=O)CC[C@@]34O)C2)OC(C)C1OC1CC(OC)C(OC2CC(OC)C(OC3OC(C)C(OC4OC(CO)C(O)C(O)C4O)C(OC)C3O)C(C)O2)C(C)O1` (stereo partly drawn), in experiment [1], the compound was called inactive. Also, in experiment [2], the max response is 1.75%.

Turning to `CC(Oc1ccc2[nH]nc(/C=C/c3cnn(CCO)c3)c2c1)c1c(Cl)cncc1Cl` (stereo not drawn), the Potency is 1.46 µM (active) in experiment [1] and 2.91 µM (active) in experiment [2].

`CC(O)(CC(=O)O)CC(=O)OCc1ccc(O[C@@H]2O[C@H](CO)[C@@H](O)[C@H](O)[C@H]2O)cc1` (stereo partly drawn): the call in experiment [1] was inactive. In experiment [2], the max response is -1.35%.

For `CC(=O)OC1C(c2ccccc2)CCC(c2ccccc2)C1OC(C)=O` (stereo not drawn), the results for the max response in experiment [1] and in experiment [2] were 2.93% and -10.8%, respectively.

With `C[C@@H]1O[C@@H](O[C@H]2[C@H](O[C@H]3[C@H](O[C@H]4CC[C@@]5(C)C(CC[C@]6(C)C5CC=C5[C@@H]7CC(C)(C)CC[C@]7(C(=O)O[C@@H]7O[C@H](CO)[C@@H](O[C@@H]8O[C@@H](C)[C@H](O)[C@@H](O)[C@H]8O)[C@H](O)[C@H]7O)CC[C@]56C)C4(C)C)OC[C@H](O)[C@@H]3O)O[C@H](CO)[C@@H](O)[C@@H]2O)[C@H](O)[C@H](O)[C@H]1O` (stereo partly drawn), the max response is -33.4% in experiment [1] and -93.1% in experiment [2].

As to `O=C(Nc1nc2ccccc2n1CCc1ccccc1)c1ccccc1`, the figures for the max response in experiment [1] and in experiment [2] were 1.35% and -110%, respectively.

On to `CCOc1cc(C)c(Cl)cc1S(=O)(=O)n1cnc2ccccc21`, for which the max response in experiment [1] was -6.19%; in experiment [2], -19.4%.

For `COc1cc(C)c(C(=O)O[C@H]2[C@@H](OC(C)=O)[C@H](n3ccc(=O)[nH]c3=O)O[C@@H]2CO)c(OC)c1`, the max response in experiment [1] is -2.01%; in experiment [2] it was -0.552%.

Take `C[C@@H]1O[C@@H](O[C@H]2[C@@H]3C=CO[C@@H](O[C@@H]4O[C@H](CO)[C@@H](O)[C@H](O)[C@H]4O)[C@@H]3[C@@]3(CO)O[C@@H]23)[C@H](OC(=O)/C=C/c2ccccc2)[C@H](O)[C@H]1O`: the max response was -0.445% in experiment [1] and -1.51% in experiment [2].

On to `C[C@H](NC(c1cccc(C[P+](=O)O)c1)[C@H](C)O)c1ccc(Cl)c(Cl)c1` (stereo partly drawn), for which, in experiment [1], the compound was classed as inactive. Further, the max response in experiment [2] is -17.8%.

As to `CCCCOC(=O)NC(=O)C1c2ccccc2Oc2ccccc21`, the max response in experiment [1] was -2.73%. The result in experiment [2] was inactive.

Take `Cc1ccccc1C#Cc1ccc(CCC(=O)O)cc1`: the figures for the max response in experiment [1] and in experiment [2] were -3.17% and -13.9%, respectively.

In the case of `O=C(O)CC1CCC(c2ccc(-c3ccc4nc(C(=O)NCc5ccc(OC(F)(F)F)cc5)cn4c3)cc2)CC1` (stereo not drawn), the max response in experiment [1] is 4.28%; in experiment [2] it was -9.35%.

`CO[C@H]1/C=C\O[C@@]2(C)Oc3c(C)c(O)c4c(O)c(c5c(nc6cc(C)ccn65)c4c3C2=O)NC(=O)/C(C)=C\C=C/[C@H](C)[C@H](O)[C@@H](C)[C@@H](O)[C@@H](C)[C@H](OC(C)=O)[C@@H]1C`: the max response in experiment [1] was -2.8%; in experiment [2], -17.1%.

`O=C(CCc1ccccc1)N1CCC(O)(Cn2cnc3cc(Cl)ccc3c2=O)CC1`: the max response was -1.98% in experiment [1] and -25.5% in experiment [2].

In the case of `O=C(O)c1c(O)c(-c2ccccc2)nc2ccccc12`, the compound was classed as inactive in experiment [1]. The max response in experiment [2] is -11.2%.

As for `CN(C)c1ccc2c(c1)OC(N)=C(C#N)C2c1cccc(C(F)(F)F)c1` (stereo not drawn), the Potency was 1.64 µM (active) in experiment [1] and 0.184 µM (active) in experiment [2].

As to `CC[C@@](C)(Nc1ccnc(-c2c[nH]c3ncccc23)n1)C(=O)NCC(F)(F)F`, the call in experiment [1] was inactive. Further, the max response in experiment [2] is -4.43%.

`C[C@@H]1C[C@@H]2O[C@H]2/C=C\C=C\C(=O)Cc2c(Cl)c(O)cc(O)c2C(=O)O1`: the Potency is 4.53 µM (active) in experiment [1] and 0.286 µM (active) in experiment [2].

As for `CC1(C(=O)O)CCCC2(C)C3CCC4CC3(CCC12)CC4=O` (stereo not drawn), the max response is -1.87% in experiment [1] and 0.827% in experiment [2].

`Cc1ccc(S(=O)(=O)c2ccc([N+](=O)[O-])o2)cc1`: the Potency is 5.8 µM (active) in experiment [1] and 1.03 µM (active) in experiment [2].

For `CCn1cc(NC(=S)Nc2cc(Cl)ccc2OC)c(C(N)=O)n1`, the results for the max response in experiment [1] and in experiment [2] were -6.99% and -2.95%, respectively.

Regarding `Cc1ccc(F)cc1C(=O)Nc1ccc(C(=O)N2Cc3cccn3Cc3ccccc32)c(Cl)c1`, the max response in experiment [1] was -11.2%. Moreover, the Potency in experiment [2] is 9.2 µM (active).

On to `CC(C)=CCC[C@](C)(O)[C@H]1CC[C@]2(C)[C@@H]1[C@H](O)CC1[C@@]3(C)CC[C@H](O)C(C)(C)C3[C@@H](O[C@@H]3O[C@H](CO)[C@@H](O)[C@H](O)[C@H]3O[C@@H]3OC[C@@H](O)[C@H](O)[C@H]3O)C[C@]12C` (stereo partly drawn), for which the max response in experiment [1] was -0.925%; in experiment [2] it was 4.3%.

Turning to `CC(=O)O[C@@H]1c2c(C)coc2C(=O)[C@@]23O[C@@H]2CC[C@H](C)[C@@]13C`, the max response in experiment [1] was 3.98%; in experiment [2] it was 2.56%.

In the case of `Clc1cc2c(NC3CCCC3)nnc(-c3ccncc3)c2cc1Cl`, the figures for the max response in experiment [1] and in experiment [2] were -13.3% and -9.96%, respectively.

Consider `C=C1CCC2C(C)(C)CCC[C@]2(C)[C@H]1C/C=C(\CO)C(=O)C(=O)O` (stereo partly drawn), for which the max response in experiment [1] was -8.85%; in experiment [2], 1.79%.

In the case of `COC(=O)C1=COC(O[C@@H]2O[C@H](CO)[C@@H](O)[C@H](O)[C@H]2O)[C@H]2[C@@H]1[C@H](OC(=O)CCc1ccc(O)cc1)C[C@]2(C)O` (stereo partly drawn), the compound was called inactive in experiment [1]. Besides, the max response in experiment [2] is 0.992%.

In the case of `O=C(O)Cc1ccc2oc(-c3ccc(NC(=O)/C=C/c4ccc(Br)cc4)c(F)c3)nc2c1`, the max response was 4.13% in experiment [1] and -7.74% in experiment [2].

Turning to `C[C@@H]1O[C@@H](O[C@H]2[C@@H]3C=CO[C@@H](O[C@@H]4O[C@H](CO)[C@@H](O)[C@H](O)[C@H]4O)[C@@H]3[C@@]3(CO)O[C@@H]23)[C@H](OC(=O)/C=C/c2ccc(O)c(O)c2)[C@H](O)[C@H]1O`, the result in experiment [1] was inactive. Further, in experiment [2], the max response was -5.61%.

Take `CS(=O)(=O)N1CCC(NC(=O)c2[nH]ncc2NC(=O)c2c(Cl)cccc2Cl)CC1`: the Potency was 3.26 µM (active) in experiment [1] and 1.16 µM (active) in experiment [2].

Regarding `COC(=O)C[C@H]1C(C)(C)[C@H](OC(=O)C(C)C)[C@@]2(O)C(=O)[C@]1(C)C1CC[C@]3(C)C(CC(=O)O[C@H]3c3ccoc3)[C@]13O[C@@H]32` (stereo partly drawn), the compound was classed as inactive in experiment [1]. Moreover, in experiment [2], the max response is -5.5%.

With `CCNCc1nc2c(N)nc3ccccc3c2n1CC(C)(C)O`, the compound was called inactive in experiment [1]. Besides, in experiment [2], the max response was -9.18%.

For the compound `C[C@H](NC(=O)CCc1nc2ccccc2c(=O)[nH]1)c1ccccc1`, the max response in experiment [1] was -24%; in experiment [2], -7.11%.
